Several values for one entry are separate records, joined by “and”; a condition that tells them apart may be missing. Equal values may be shown once. In all, about 5,500 compounds went through this assay and about 2,000 (36%) were called active. Not shown: some 18% with an inconclusive outcome. No stated cut-off is given here; in the data, active means normalized growth mostly below about 0.91 (no sharp cut-off); inconclusive means no clear call, values can overlap the other calls; inactive means mostly above about 0.92. The list shows a part of the results.
Assay: chemical genetic growth profiling, strain panel (AID 1159580);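 further: tested at 20 µM; growth read once vehicle control cultures reached saturation at 30 °C; 1 = growth at the plate median or of vehicle wells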
Details: S. cerevisiae deletion strains, growth OD

Measured: normalized growth

O=C(O)C1=CCCNC1
inactive: locus YAL021C, strain ccr4, stronger effect = lower value 1.02 | locus YAL026C, strain drs2, stronger effect = lower value 0.991 | locus YAL030W, strain snc1, stronger effect = lower value 0.999 | locus YBL061C, strain skt5, stronger effect = lower value 0.993 | locus YBR009C, strain hhf1, stronger effect = lower value 1.04 | locus YBR021W, strain FUR4, stronger effect = lower value 1.02 | locus YBR023C, strain chs3, stronger effect = lower value 1.01 | locus YBR171W, strain sec66, stronger effect = lower value 0.985 | locus YBR229C, strain ROT2, stronger effect = lower value 1 | locus YBR231C, strain swc5, stronger effect = lower value 0.981 | locus YBR279W, strain paf1, stronger effect = lower value 0.988 | locus YCL011C, strain gbp2, stronger effect = lower value 1.01 | locus YCL016C, strain dcc1, stronger effect = lower value 1.02 | locus YCL029C, strain bik1, stronger effect = lower value 0.974 | locus YCL061C, strain MRC1 (second series), stronger effect = lower value 1.01 | locus YCL069W, strain vba3, stronger effect = lower value 1 | locus YCR088W, strain abp1, stronger effect = lower value 0.989 | locus YDL005C, strain med2, stronger effect = lower value 0.978 | locus YDL035C, strain GPR1, stronger effect = lower value 0.99 | locus YDL040C, strain nat1, stronger effect = lower value 0.989 | locus YDL074C, strain BRE1, stronger effect = lower value 0.984 | locus YDL101C, strain DUN1, stronger effect = lower value 1.01 | locus YDL185W, strain tfp1, stronger effect = lower value 0.968 | locus YDL192W, strain arf1, stronger effect = lower value 0.973 | locus YDR001C, strain nth1, stronger effect = lower value 0.99 | locus YDR069C, strain doa4, stronger effect = lower value 0.999 | locus YDR101C, strain arx1, stronger effect = lower value 0.979 | locus YDR137W, strain rgp1, stronger effect = lower value 1.01 | locus YDR159W, strain sac3, stronger effect = lower value 0.96 | locus YDR162C, strain NBP2, stronger effect = lower value 1.04 | locus YDR195W, strain ref2 0.959 | locus YDR297W, strain sur2, stronger effect = lower value 1 | locus YDR318W, strain mcm21, stronger effect = lower value 0.995 | locus YDR334W, strain swr1, stronger effect = lower value 0.979 | locus YDR335W, strain msn5, stronger effect = lower value 0.995 | locus YDR363W, strain ESC2, stronger effect = lower value 1.01 | locus YDR388W, stronger effect = lower value 0.989 | locus YDR392W, strain spt3, stronger effect = lower value 0.941 | locus YDR502C, strain sam2, stronger effect = lower value 0.987 | locus YEL003W, strain gim4, stronger effect = lower value 0.989 | locus YEL037C, strain rad23, stronger effect = lower value 0.989 | locus YEL061C, strain CIN8 (second series), stronger effect = lower value 0.987 | locus YEL061C, strain CIN8, stronger effect = lower value 0.998 | locus YER002W, strain NOP16, stronger effect = lower value 0.91 | locus YER015W, strain faa2, stronger effect = lower value 0.984 | locus YER016W, strain bim1, stronger effect = lower value 0.995 | locus YER110C, stronger effect = lower value 0.965 | locus YER111C, strain swi4, stronger effect = lower value 0.981 | locus YER155C, strain BEM2 (second series), stronger effect = lower value 0.959 | locus YER155C, strain BEM2, stronger effect = lower value 0.985 | locus YER167W, strain BCK2, stronger effect = lower value 0.991 | locus YFR010W, strain ubp6, stronger effect = lower value 0.973 | locus YGL078C, strain dbp3, stronger effect = lower value 1.01 | locus YGL086W, strain mad1, stronger effect = lower value 0.98 | locus YGL167C, strain pmr1, stronger effect = lower value 0.99 | locus YGL173C, strain kem1, stronger effect = lower value 0.99 | locus YGL227W, strain vid30, stronger effect = lower value 0.989 | locus YGL240W, strain doc1, stronger effect = lower value 0.986 | locus YGL248W, strain PDE1, stronger effect = lower value 1.02 | locus YGL253W, strain hxk2, stronger effect = lower value 0.981 | locus YGR135W, strain pre9, stronger effect = lower value 0.997 | locus YGR229C, strain SMI1, stronger effect = lower value 1.02 | locus YGR252W, strain gcn5, stronger effect = lower value 1.15 | locus YHR013C, strain ard1, stronger effect = lower value 0.979 | locus YHR027C, strain rpn1, stronger effect = lower value 0.993 | locus YHR030C, strain SLT2, stronger effect = lower value 0.985 and 1.04 | locus YHR079C, strain IRE1 (second series), stronger effect = lower value 0.974 | locus YHR079C, strain IRE1, stronger effect = lower value 1.04 | locus YHR094C, strain hxt1, stronger effect = lower value 0.981 | locus YHR129C, strain ARP1, stronger effect = lower value 0.992 | locus YHR142W, strain chs7, stronger effect = lower value 1.02 | locus YHR200W, strain rpn10, stronger effect = lower value 0.984 | locus YIL066C, strain RNR3, stronger effect = lower value 1.01 | locus YIL073C, strain SPO22, stronger effect = lower value 0.943 | locus YIL125W, strain kgd1, stronger effect = lower value 0.987 | locus YIR030C, strain dcg1, stronger effect = lower value 0.987 | locus YJL092W, strain hpr5, stronger effect = lower value 0.991 | locus YJL095W, strain BCK1 (second series), stronger effect = lower value 1 | locus YJL095W, strain BCK1, stronger effect = lower value 1.05 | locus YJL115W, strain asf1, stronger effect = lower value 0.985 | locus YJL129C, strain trk1, stronger effect = lower value 0.99 | locus YJL134W, strain LCB3, stronger effect = lower value 0.991 | locus YJL154C, strain vps35, stronger effect = lower value 0.98 | locus YJL164C, strain tpk1, stronger effect = lower value 1.02 | locus YJL166W, strain qcr8, stronger effect = lower value 1.01 | locus YJL168C, strain set2, stronger effect = lower value 0.993 | locus YJL187C, strain SWE1 (second series), stronger effect = lower value 1.02 | locus YJR043C, strain POL32, stronger effect = lower value 1.01 | locus YJR066W, strain TOR1, stronger effect = lower value 0.997 | locus YJR075W, strain HOC1, stronger effect = lower value 1.01 and 1 | locus YKL009W, strain mrt4, stronger effect = lower value 0.961 | locus YKL068W, stronger effect = lower value 1 | locus YKL085W, strain MDH1 (second series), stronger effect = lower value 0.973 | locus YKL085W, strain MDH1, stronger effect = lower value 0.973 | locus YKL160W, strain elf1, stronger effect = lower value 1 | locus YKL190W, strain CNB1, stronger effect = lower value 0.997 | locus YKR001C, strain vps1, stronger effect = lower value 0.999 | locus YKR026C, strain gcn3, stronger effect = lower value 0.981 | locus YKR091W, strain srl3, stronger effect = lower value 0.995 | locus YLL001W, strain dnm1, stronger effect = lower value 0.993 | locus YLL026W, stronger effect = lower value 0.994 | locus YLL041C, strain sdh2, stronger effect = lower value 0.987 | locus YLR027C, strain aat2, stronger effect = lower value 0.969 | locus YLR039C, strain RIC1, stronger effect = lower value 0.963 | locus YLR058C, strain SHM2, stronger effect = lower value 1.01 | locus YLR102C, strain apc9, stronger effect = lower value 0.97 | locus YLR113W, strain HOG1, stronger effect = lower value 1.02 | locus YLR221C, strain rsa3, stronger effect = lower value 0.96 | locus YLR258W, strain gsy2, stronger effect = lower value 1.02 | locus YLR262C, strain YPT6 (second series), stronger effect = lower value 1.01 | locus YLR262C, strain YPT6, stronger effect = lower value 0.999 | locus YLR268W, strain sec22, stronger effect = lower value 0.975 | locus YLR320W, strain mms22, stronger effect = lower value 0.963 | locus YLR330W, strain CHS5, stronger effect = lower value 0.984 | locus YLR342W, strain FKS1 (second series), stronger effect = lower value 0.987 | locus YLR342W, strain FKS1, stronger effect = lower value 0.983 | locus YLR357W, strain rsc2, stronger effect = lower value 0.969 | locus YLR370C, strain arc18, stronger effect = lower value 0.998 | locus YLR371W, strain rom2, stronger effect = lower value 0.977 | locus YLR384C, strain iki3, stronger effect = lower value 0.973 | locus YLR418C, strain cdc73, stronger effect = lower value 1.04 | locus YML016C, strain PPZ1, stronger effect = lower value 0.995 | locus YML032C, strain rad52, stronger effect = lower value 0.989 | locus YML120C, strain ndi1, stronger effect = lower value 1.01 | locus YML124C, strain tub3, stronger effect = lower value 1.01 | locus YMR058W, strain fet3, stronger effect = lower value 0.992 | locus YMR078C, strain ctf18, stronger effect = lower value 0.974 | locus YMR125W, strain sto1, stronger effect = lower value 1.01 | locus YMR129W, stronger effect = lower value 0.992 | locus YMR205C, strain PFK2, stronger effect = lower value 1.01 | locus YMR223W, strain ubp8, stronger effect = lower value 1 | locus YMR231W, strain pep5, stronger effect = lower value 0.985 | locus YMR263W, strain SAP30, stronger effect = lower value 1 and 1.01 | locus YMR307W, strain GAS1, stronger effect = lower value 1.12 | locus YNL067W, strain RPL9B, stronger effect = lower value 1.03 | locus YNL071W, strain lat1, stronger effect = lower value 1 | locus YNL153C, strain GIM3, stronger effect = lower value 1.04 and 1.02 | locus YNL175C, strain NOP13, stronger effect = lower value 1 | locus YNL183C, strain NPR1, stronger effect = lower value 1.01 | locus YNL197C, strain WHI3, stronger effect = lower value 0.915 | locus YNL209W, strain ssb2, stronger effect = lower value 1.01 | locus YNL224C, strain SQS1, stronger effect = lower value 1 | locus YNL233W, strain BNI4, stronger effect = lower value 1.02 | locus YNL248C, strain rpa49, stronger effect = lower value 0.965 | locus YNL250W, strain rad50, stronger effect = lower value 0.978 | locus YNL271C, strain bni1, stronger effect = lower value 0.994 | locus YNL298W, strain CLA4, stronger effect = lower value 0.987 | locus YNL307C, strain MCK1, stronger effect = lower value 0.992 | locus YNL322C, strain KRE1 (second series), stronger effect = lower value 1 | locus YNL322C, strain KRE1, stronger effect = lower value 1.01 | locus YNR049C, strain mso1, stronger effect = lower value 0.976 | locus YNR052C, strain pop2, stronger effect = lower value 1.01 | locus YOL006C, strain TOP1, stronger effect = lower value 0.976 | locus YOL012C, strain htz1 1.03 | locus YOL147C, strain pex11, stronger effect = lower value 0.984 | locus YOR001W, strain rrp6, stronger effect = lower value 0.943 | locus YOR061W, strain CKA2, stronger effect = lower value 0.992 | locus YOR069W, strain VPS5, stronger effect = lower value 0.989 | locus YOR070C, strain gyp1, stronger effect = lower value 0.982 | locus YOR080W, strain dia2, stronger effect = lower value 0.987 | locus YOR083W, strain WHI5 (second series), stronger effect = lower value 1.03 | locus YOR083W, strain WHI5, stronger effect = lower value 1.01 | locus YOR106W, strain vam3, stronger effect = lower value 1.01 | locus YOR136W, strain idh2, stronger effect = lower value 0.984 | locus YOR144C, strain elg1, stronger effect = lower value 0.988 | locus YOR184W, strain ser1, stronger effect = lower value 0.97 | locus YOR231W, strain MKK1, stronger effect = lower value 1.05 | locus YOR265W, strain rbl2, stronger effect = lower value 0.992 | locus YOR270C, strain vph1, stronger effect = lower value 0.976 | locus YOR290C, strain snf2, stronger effect = lower value 0.985 | locus YOR316C, strain cot1, stronger effect = lower value 0.98 | locus YPL051W, strain arl3, stronger effect = lower value 0.981 | locus YPL055C, strain LGE1, stronger effect = lower value 1.01 | locus YPL078C, strain atp4, stronger effect = lower value 1.01 | locus YPL106C, strain sse1, stronger effect = lower value 1.01 | locus YPL240C, strain hsp82, stronger effect = lower value 0.992 | locus YPL256C, strain CLN2, stronger effect = lower value 1.03 | locus YPR119W, strain clb2, stronger effect = lower value 0.973 | locus YPR141C, strain kar3, stronger effect = lower value 0.983 | locus YPR163C, strain tif3, stronger effect = lower value 0.983 | locus YPR167C, strain met16, stronger effect = lower value 0.958 | strain wtn01, stronger effect = lower value 0.985
